Bioassay records: PubChem, several laboratories
Hits are enriched below; roughly 5% of the tested compounds scored in any of these assays.
SENP8 block-1: SENP8 (human) protease inhibition; recombinant SENP8, Nedd8 substrate fluorescence; inhibition, % at 20 µM; 360,000 compounds, 0.64% hits; in the data active means inhibition mostly above about 40%, no sharp cut-off; inactive means mostly below about 27%
Target sequence (Q96LD8 whole entry, looked up): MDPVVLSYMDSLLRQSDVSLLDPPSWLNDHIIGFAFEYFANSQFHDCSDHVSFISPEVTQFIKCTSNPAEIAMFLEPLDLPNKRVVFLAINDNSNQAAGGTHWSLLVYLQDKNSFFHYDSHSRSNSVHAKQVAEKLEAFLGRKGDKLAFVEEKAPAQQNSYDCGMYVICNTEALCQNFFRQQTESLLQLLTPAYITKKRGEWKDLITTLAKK
SENP8 block-2: blocks the human protease SENP8 | Q96LD8 | purified SENP8, Z-RLRGG-aminoluciferin cleavage, luminescence | inhibition, % at 10 µM | 330,000 compounds, 1.2% hits | AID 2540; in the data active means inhibition above about 50%
SENP7 block: blocks the human protease SENP7 | Q9BQF6 | recombinant SENP7, Z-RLRGG-aminoluciferin luminescence, 40 min | inhibition, % at 5 µM | 330,000 compounds, 1.5% hits | AID 434973;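 active means inhibition above about 50% at the single test dose, limit read from the data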;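 further: plate controls were DMSO with enzyme for no effect and no enzyme buffer wells for full effect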
SENP6 inh: SENP6 protease inhibition; 330,000 compounds, 1.8% hits; inhibition, % at 10 µM; Recombinant SENP6 catalytic domain, aminoluciferin luminescence; Q9GZR1;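 active means inhibition above about 50% at the single tested dose, limit read from the data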;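 further: plate controls were DMSO wells with enzyme for no effect and DMSO wells lacking enzyme for full effect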
EBI2 block: EBI2 (human) antagonism. 360,000 compounds, 0.81% hits. EBI2 beta-arrestin recruitment, luminescence, 7a,25-OHC stimulated. inhibition, % at 5 µM. AID 651636. P32249; in the data active means inhibition above about 38%;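 further: enzyme fragment complementation signal reports receptor beta-arrestin coupling in cells; 0% = agonist plus DMSO wells and 100% = wells without agonist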
AHR activator: human AHR activation; AHR-responsive luciferase reporter cells, luminescence; activation, % at 5 µM; 320,000 compounds, 2.5% hits; in the data active means activation above about 47%;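 further: 0% = vehicle wells and 100% = reference agonist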
SENP8 conf: confirmation of human SENP8 protease inhibitors | 6,200 compounds, 40% hits | shares compounds with SENP7 block | AID 488912 | inhibition, % at 12.5 µM | Recombinant SENP8, Z-RLRGG-aminoluciferin luminescence, 60 min;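 active means mean inhibition across replicates above about 50%, limit read from the data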
SENP6 confirm: human SENP6 inhibition, confirmed. inhibition, % at 12.5 µM. 6,200 compounds, 58% hits. recombinant SENP6, Z-RLRGG-aminoluciferin luminescence. AID 488915. shares compounds with SENP7 block
SENP7 confirm: human SENP7 inhibition, confirmed. shares compounds with SENP7 block. recombinant SENP7, Z-RLRGG-aminoluciferin luminescence, 40 min. inhibition, % at 12.5 µM. 6,200 compounds, 69% hits. AID 488917
Casp3 select: inhibits human caspase-3 in SENP selectivity test. shares compounds with SENP7 block. purified caspase-3, Z-DEVD-aminoluciferin luminescence, 60 min. inhibition, % at 12.5 µM. 6,200 compounds, 60% hits;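 active means mean inhibition above about 50%, limit read from the data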;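 further: plate controls were enzyme with DMSO for no effect and wells without caspase-3 for full effect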
Target sequence (P42574 28-227 limits assumed): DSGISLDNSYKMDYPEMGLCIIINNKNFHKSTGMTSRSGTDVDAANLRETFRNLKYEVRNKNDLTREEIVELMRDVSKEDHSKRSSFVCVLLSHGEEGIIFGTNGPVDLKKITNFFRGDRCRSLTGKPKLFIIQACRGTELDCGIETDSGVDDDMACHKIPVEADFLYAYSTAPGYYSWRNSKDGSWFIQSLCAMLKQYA
Luc interf: luminescence interference (SENP counter-screen) | 6,200 compounds, 39% hits | AID 488919 | shares compounds with SENP7 block | inhibition, % at 12.5 µM | Pre-incubated SENP8/Z-RLRGG-aminoluciferin, luciferase luminescence interference;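 active means mean inhibition above about 50% when retested at one dose, limit read from the data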;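 further: plate controls were DMSO wells with completed reaction for no effect and substrate without enzyme for full effect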
* = called active by the depositor.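 How the source made its calls, unless noted: active means mean inhibition above about 50% in the one-dose retest (limit read from the data); inactive means the rest.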

Screening N#Cc1ccc(C(=O)Nc2nnc(-c3ccccn3)o2)cc1 returned SENP8 block-1 4.5, SENP8 block-2 50.9*, SENP7 block 58.2*, SENP6 inh 69.1*, EBI2 block -2.6, AHR activator 1.0, SENP8 conf 64.2*, SENP6 confirm 60.4*, SENP7 confirm 88.7*, Casp3 select 86.2* and Luc interf 56.4*.
For c1ccc(Nc2nc(-c3ccccc3)ns2)cc1 the results were SENP8 block-1 10.1, SENP8 block-2 60.5*, SENP7 block 83.4*, SENP6 inh 76.9*, EBI2 block 46.0*, AHR activator 29.2, SENP8 conf -5.4, SENP6 confirm 52.6*, SENP7 confirm 91.7*, Casp3 select 46.6 and Luc interf 8.2.
For CCNC(=S)NNC(=O)c1cc(-c2ccc(OC)cc2)nc2ccccc12 the results were SENP8 block-1 -415.4, SENP8 block-2 90.8*, SENP7 block 94.5*, SENP6 inh 92.7*, EBI2 block 4.1, AHR activator 7.1, SENP8 conf 95.6*, SENP6 confirm 96.3*, SENP7 confirm 100.5*, Casp3 select 96.9* and Luc interf 89.6*.
Screening COc1ccc(Nc2nc3ccccc3s2)cc1 returned SENP8 block-1 4.7, SENP8 block-2 61.7*, SENP7 block 68.9*, SENP6 inh 74.6*, EBI2 block 8.4, AHR activator 2.2, SENP8 conf 66.5*, SENP6 confirm 65.7*, SENP7 confirm 88.7*, Casp3 select 50.3* and Luc interf 18.3.
O=C(CCC(=O)c1ccc(F)cc1)NCC1(N2CCCCC2)CCCCC1 was read as SENP8 block-1 26.0, SENP8 block-2 -0.7, SENP7 block 13.8, SENP6 inh 4.1, EBI2 block 1.4 and AHR activator 2.6.
For O=C(Nc1ccc(C(=O)OC[C@@H]2CCCN3CCCC[C@H]23)cc1)c1cccc(Br)c1 the results were SENP8 block-1 0.4, SENP8 block-2 -4.6, SENP7 block 2.6, SENP6 inh 3.4, EBI2 block -5.3 and AHR activator -2.9.
`COc1ccc(Cl)cc1S(=O)(=O)NC(C)C(=O)NCCN1CCOCC1` (configuration not stated) gave SENP8 block-1 14.0 and EBI2 block -4.5.
Screening O=C(Nc1ccc(O)cc1C(=O)O)c1cccc(Br)c1 returned SENP8 block-1 18.5, SENP8 block-2 87.9*, SENP7 block 83.1*, SENP6 inh 95.5*, EBI2 block -6.1, AHR activator 6.2, SENP8 conf 93.5*, SENP6 confirm 92.2*, SENP7 confirm 98.5*, Casp3 select 90.4* and Luc interf 91.5*.
`O=C(Cc1cccc(NC(=O)C2CCN(C(=O)C3CCCCC3)CC2)c1)Nc1cccc(C(=O)N2CCCC2)c1` gave SENP8 block-1 7.5, SENP8 block-2 8.9, SENP7 block -0.8, SENP6 inh 10.9, EBI2 block -0.8 and AHR activator -0.2.
For N#Cc1c(N2CCCC(O)C2)nc(N)c2c(N)nc3c(c12)CC(=O)N3C12CC3CC(CC(C3)C1)C2 (configuration not stated) the results were SENP8 block-1 -303.4, SENP8 block-2 96.7*, SENP7 block 64.1*, SENP6 inh 95.7*, EBI2 block 5.4, AHR activator 6.2, SENP8 conf -21.4, SENP6 confirm 4.7, SENP7 confirm -3.7, Casp3 select -5.9 and Luc interf -4.8.
For O=C(Oc1ccc(-c2cnc3ccccc3n2)cc1)c1ccc(Br)o1 the results were SENP8 block-1 -47.4, SENP8 block-2 41.5, SENP7 block 74.6*, SENP6 inh 51.0*, EBI2 block -7.4, AHR activator 1.5, SENP8 conf 13.0, SENP6 confirm 22.1, SENP7 confirm 24.0, Casp3 select 63.7* and Luc interf 19.7.
`CSCc1ccc(C(=O)Nc2ccc(C(N)=O)cc2)cc1` gave SENP8 block-1 2.9, SENP8 block-2 73.6*, SENP7 block 86.2*, SENP6 inh 82.4*, EBI2 block -8.0, AHR activator 12.9, SENP8 conf -10.6, SENP6 confirm -3.0, SENP7 confirm 13.5, Casp3 select 54.7* and Luc interf 4.5.
For Cc1ccc2c(C)nc(N/C(N)=N/S(=O)(=O)c3ccc([N+](=O)[O-])cc3)nc2c1 the results were SENP8 block-1 15.6, SENP8 block-2 5.4, SENP7 block -1.7, SENP6 inh -9.2, EBI2 block 11.4 and AHR activator -13.1.
CCS/C(N)=N/N=C/c1cc(C)ccc1O was read as SENP8 block-1 25.7, SENP8 block-2 47.3, SENP7 block 51.2*, SENP6 inh 70.6*, EBI2 block -3.9, AHR activator 1.3, SENP8 conf 62.4*, SENP6 confirm 62.1*, SENP7 confirm 87.2*, Casp3 select 61.8* and Luc interf 29.0.
For Cc1cc(C)cc(NC(=O)N2CCc3ccccc3C2)c1 the results were SENP8 block-1 5.4, SENP8 block-2 23.9, SENP7 block 43.0, SENP6 inh 55.3*, EBI2 block -10.1, SENP8 conf 43.4, SENP6 confirm 36.6, SENP7 confirm 69.0*, Casp3 select 50.2* and Luc interf 50.7*.
For O=S(=O)(NC1CC(NS(=O)(=O)OCC(Cl)(Cl)Cl)C2CCCCC12)OCC(Cl)(Cl)Cl (configuration not stated) the results were SENP8 block-1 6.2, SENP8 block-2 1.4, SENP7 block 1.9, SENP6 inh -4.8, EBI2 block -7.0 and AHR activator 10.0.
Screening Oc1ccc(-c2cnc3ccccc3n2)cc1 returned SENP8 block-1 -315.9, SENP8 block-2 83.9*, SENP7 block 70.6*, SENP6 inh 90.0*, EBI2 block -15.4, AHR activator -2.0, SENP8 conf 82.5*, SENP6 confirm 81.6*, SENP7 confirm 97.0*, Casp3 select 86.7* and Luc interf 85.7*.
